In all, about 5,500 compounds went through this assay and about 2,000 (36%) were called active. Inconclusive results (about 18%) are left out. No stated cut-off is given here; in the data, active means normalized growth mostly below about 0.91 (no sharp cut-off); inconclusive means no clear call, values can overlap the other calls; inactive means mostly above about 0.92. The list shows a part of the results.
Experiment: chemical genetic growth profiling, strain panel (AID 1159580);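 further: tested at 20 µM; growth read once vehicle control cultures reached saturation at 30 °C; 1 = growth at the plate median or of vehicle wells; lower values mean less growth of the strain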
Settings: growth OD
[1] = S. cerevisiae deletion strains, locus YAL013W, strain DEP1, hits give low values
[2] = S. cerevisiae deletion strains, locus YBR229C, strain ROT2, hits give low values
[3] = S. cerevisiae deletion strains, locus YCL061C, strain MRC1, hits give low values
[4] = S. cerevisiae deletion strains, locus YDL101C, strain DUN1, hits give low values
[5] = S. cerevisiae deletion strains, locus YDR150W, strain NUM1, hits give low values
[6] = S. cerevisiae deletion strains, locus YEL061C, strain CIN8, hits give low values
[7] = S. cerevisiae deletion strains, locus YGR078C, strain PAC10, hits give low values
[8] = S. cerevisiae deletion strains, locus YHR030C, strain SLT2, hits give low values
[9] = S. cerevisiae deletion strains, locus YHR087W, strain rtc3, hits give low values
[10] = S. cerevisiae deletion strains, locus YJR043C, strain POL32, hits give low values
[11] = S. cerevisiae deletion strains, locus YJR075W, strain HOC1, hits give low values
[12] = S. cerevisiae deletion strains, locus YLR039C, strain RIC1, hits give low values
[13] = S. cerevisiae deletion strains, locus YLR058C, strain SHM2 (second series), hits give low values
[14] = S. cerevisiae deletion strains, locus YLR085C, strain ARP6, hits give low values
[15] = S. cerevisiae deletion strains, locus YLR262C, strain YPT6, hits give low values
[16] = S. cerevisiae deletion strains, locus YML094W, strain GIM5, hits give low values
[17] = S. cerevisiae deletion strains, locus YMR219W, strain ESC1, hits give low values
[18] = S. cerevisiae deletion strains, locus YMR263W, strain SAP30, hits give low values
[19] = S. cerevisiae deletion strains, locus YNL153C, strain GIM3, hits give low values
[20] = S. cerevisiae deletion strains, locus YNL298W, strain CLA4 (second series), hits give low values
[21] = S. cerevisiae deletion strains, locus YNL322C, strain KRE1, hits give low values
[22] = S. cerevisiae deletion strains, locus YNR030W, strain Alg12, hits give low values
[23] = S. cerevisiae deletion strains, locus YPL055C, strain LGE1, hits give low values
[24] = S. cerevisiae deletion strains, locus YPL241C, strain CIN2, hits give low values
[25] = S. cerevisiae deletion strains, locus YPR135W, strain CTF4, hits give low values

Measured: normalized growth

COc1ccccc1N1CCN(C(=O)Nc2cc(Cl)cc(Cl)c2)CC1
active: [8] 0.434 | [14] 0.511 | [16] 0.823 | [20] 0.715 | [22] 0.877 | [23] 0.761 | [24] 0.716
inactive: [1] 0.934 | [2] 0.988 | [3] 0.927 | [4] 0.967 | [5] 0.854 | [6] 0.914 | [7] 0.965 | [9] 0.97 | [10] 0.971 | [11] 0.986 | [12] 1.09 | [13] 1 | [15] 1.05 | [17] 1 | [18] 0.937 | [19] 0.975 | [21] 0.984 | S. cerevisiae deletion strains, locus YOL006C, strain TOP1, hits give low values 0.857 | [25] 0.667 | S. cerevisiae strains, strain wild type, hits give low values 0.922

COc1cc(NC(=S)N2CCN(c3ccccc3OC)CC2)c(OC)cc1Cl
inactive: [1] 1.01 | [2] 0.992 | [3] 0.984 | [4] 1 | S. cerevisiae deletion strains, locus YDL134C, strain PPH21, hits give low values 1.01 | [5] 0.92 | [6] 1 | [7] 1.01 | [8] 0.95 | [9] 1.01 | S. cerevisiae deletion strains, locus YJL187C, strain SWE1, hits give low values 0.997 | [10] 0.984 | [11] 0.999 | S. cerevisiae deletion strains, locus YKL190W, strain CNB1, hits give low values 1.02 | [12] 0.949 | [13] 1.01 | [14] 1.14 | [15] 0.962 | [16] 0.995 | [17] 1 | [18] 0.924 | S. cerevisiae deletion strains, locus YNL128W, strain TEP1, hits give low values 1.02 | [19] 0.98 | [20] 1 | [21] 0.997 | [22] 1.01 | [23] 0.9 | [24] 0.895 | [25] 0.966

— PubChem BioAssay AID1159580 (chemical genetic matrix, 2015)
